Assay results from ChEMBL document CHEMBL3988442, “University of Dundee, Small-Polar-MMV Screening Library” (2021).
For some of these results: Potency and affinity values are given separately.

Legend:
Parameters in all cases: scale not given: direction of the effect not stated beside the values
[1] = target: Protein translocase subunit SecA (Escherichia coli (strain K12)) (UniProt P10408); assay: Assay to Identify E. coli SecA ATPase Inhibitors; type: functional; settings: 30 µM
[2] = target: T1, Ubiquitin-activating enzyme e1, putative (Leishmania donovani (strain BPK282A1)) (UniProt E9BSI1); assay: Leishmania donovani Ubiquitin Activating Enzyme (LdE1); type: functional; settings: 30 µM
T1 sequence (whole entry): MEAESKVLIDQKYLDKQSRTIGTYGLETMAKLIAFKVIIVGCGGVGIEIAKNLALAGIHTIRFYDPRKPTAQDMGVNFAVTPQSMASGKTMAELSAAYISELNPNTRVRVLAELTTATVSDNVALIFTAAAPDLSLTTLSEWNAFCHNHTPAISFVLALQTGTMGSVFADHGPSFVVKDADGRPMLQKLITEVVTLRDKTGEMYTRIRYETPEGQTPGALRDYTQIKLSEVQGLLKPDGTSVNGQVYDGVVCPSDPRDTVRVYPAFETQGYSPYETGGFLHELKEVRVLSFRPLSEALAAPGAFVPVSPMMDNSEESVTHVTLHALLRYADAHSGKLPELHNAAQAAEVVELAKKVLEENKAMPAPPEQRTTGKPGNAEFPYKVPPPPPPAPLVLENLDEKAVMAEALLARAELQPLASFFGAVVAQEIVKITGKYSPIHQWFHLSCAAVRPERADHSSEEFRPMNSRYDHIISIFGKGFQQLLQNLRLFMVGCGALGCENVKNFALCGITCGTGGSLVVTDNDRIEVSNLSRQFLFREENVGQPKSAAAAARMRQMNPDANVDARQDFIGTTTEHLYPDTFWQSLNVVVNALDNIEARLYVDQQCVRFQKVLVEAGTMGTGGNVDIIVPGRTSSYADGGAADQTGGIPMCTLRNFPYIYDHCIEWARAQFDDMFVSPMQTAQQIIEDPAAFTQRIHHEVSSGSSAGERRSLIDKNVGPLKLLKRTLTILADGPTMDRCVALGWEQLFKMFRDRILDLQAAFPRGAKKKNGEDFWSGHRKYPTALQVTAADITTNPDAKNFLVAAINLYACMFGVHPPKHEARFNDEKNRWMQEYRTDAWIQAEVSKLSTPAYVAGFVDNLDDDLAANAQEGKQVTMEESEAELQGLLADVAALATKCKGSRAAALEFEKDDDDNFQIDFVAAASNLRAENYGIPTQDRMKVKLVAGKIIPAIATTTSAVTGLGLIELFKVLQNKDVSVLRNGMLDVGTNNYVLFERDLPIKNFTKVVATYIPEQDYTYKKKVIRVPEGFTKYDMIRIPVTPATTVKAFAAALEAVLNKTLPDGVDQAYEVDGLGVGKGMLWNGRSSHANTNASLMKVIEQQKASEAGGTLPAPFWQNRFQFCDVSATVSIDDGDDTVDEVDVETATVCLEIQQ

[3] = target: AMP-activated protein kinase, AMPK (Homo sapiens) (UniProt P54646+O43741+P54619+Q9UGJ0+Q9Y478+Q13131+Q9UGI9); assay: AMP-dependent Kinase enzyme assay. An in vitro enzyme assay that detects ADP turnover that is directly proportional to AMPK activity. This uses naive AMPK that is activated during the assay with MK-8722; type: functional; settings: 30 µM
[4] = target: Sialic acid-binding Ig-like lectin 9 (Homo sapiens) (UniProt Q9Y336); assay: Hs-Siglec9 ALPHAscreen SOP 20170721; settings: 10 µM
Chain of Sialic acid-binding Ig-like lectin 9 (Homo sapiens) (Q9Y336 whole entry): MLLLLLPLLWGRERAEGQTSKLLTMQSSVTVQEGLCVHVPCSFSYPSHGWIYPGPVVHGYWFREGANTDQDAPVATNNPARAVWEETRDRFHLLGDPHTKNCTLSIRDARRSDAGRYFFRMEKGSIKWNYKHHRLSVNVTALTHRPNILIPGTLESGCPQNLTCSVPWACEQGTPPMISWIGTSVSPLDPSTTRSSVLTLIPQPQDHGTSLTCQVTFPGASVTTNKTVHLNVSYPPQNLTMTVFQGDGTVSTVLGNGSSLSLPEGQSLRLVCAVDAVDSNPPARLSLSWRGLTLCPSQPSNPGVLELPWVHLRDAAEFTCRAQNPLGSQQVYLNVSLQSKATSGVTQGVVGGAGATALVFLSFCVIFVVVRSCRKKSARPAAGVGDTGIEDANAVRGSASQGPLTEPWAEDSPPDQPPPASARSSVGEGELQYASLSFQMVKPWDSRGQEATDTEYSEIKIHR

Trypanosoma cruzi = assay: Trypanosoma cruzi phosphomannomutase and mannose-1-phosphate guanylyltransferase assay; type: functional; settings: 10 µM
[5] = target: T2, Arginase-2, mitochondrial (Homo sapiens) (UniProt P78540); assay: in vitro enzyme assay to detect the production of urea directly proportional to the activity of Arginase II; type: functional; settings: 33.3 µM; further: in the data most compounds retested in dose-response had high values
T2 sequence (whole entry): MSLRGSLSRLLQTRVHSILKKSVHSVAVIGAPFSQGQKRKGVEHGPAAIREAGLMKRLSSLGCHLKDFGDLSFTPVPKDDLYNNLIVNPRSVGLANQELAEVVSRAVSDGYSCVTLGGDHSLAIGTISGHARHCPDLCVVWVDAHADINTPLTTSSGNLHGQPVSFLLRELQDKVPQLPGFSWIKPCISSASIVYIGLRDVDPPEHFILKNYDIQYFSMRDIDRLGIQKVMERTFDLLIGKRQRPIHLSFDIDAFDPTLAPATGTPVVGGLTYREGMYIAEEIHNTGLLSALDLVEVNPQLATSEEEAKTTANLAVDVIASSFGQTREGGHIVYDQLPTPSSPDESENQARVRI

[6] = target: T3, Proteasome subunit beta (Trypanosoma cruzi) (UniProt O96673); assay: Trypanosoma cruzi proteasome chymotrypsin-like activity (TcProtChymo) assay.; further: in the data most compounds retested in dose-response had high values; type: functional; settings: 9.37 µM
T3 sequence (whole entry): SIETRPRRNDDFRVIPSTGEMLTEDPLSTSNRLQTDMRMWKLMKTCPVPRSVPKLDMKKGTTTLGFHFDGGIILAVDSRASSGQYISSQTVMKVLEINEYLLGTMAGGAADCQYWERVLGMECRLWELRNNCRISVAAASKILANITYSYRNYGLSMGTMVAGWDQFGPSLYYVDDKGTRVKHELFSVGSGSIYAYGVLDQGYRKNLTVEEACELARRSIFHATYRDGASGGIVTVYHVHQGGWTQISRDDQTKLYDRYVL

Homo sapiens = species on record: Homo sapiens; assay: To identify inhibition of the IFN signalling (Jak-Stat) pathway via expression of an eGFP reporter gene under the control of an IFN-stimulated response element (ISRE) containing MxA promoter.; type: functional; settings: 30 µM
[7] = target: T4, Tyrosyl-tRNA synthetase, putative (Trypanosoma cruzi (strain CL Brener)) (UniProt Q4DSP6); assay: Trypanosoma cruzi tyrosyl tRNA synthetase (TcYRS) _High Tyrosine SOP; type: functional; settings: 30 µM; further: in the data most compounds retested in dose-response had high values
T4 sequence (whole entry): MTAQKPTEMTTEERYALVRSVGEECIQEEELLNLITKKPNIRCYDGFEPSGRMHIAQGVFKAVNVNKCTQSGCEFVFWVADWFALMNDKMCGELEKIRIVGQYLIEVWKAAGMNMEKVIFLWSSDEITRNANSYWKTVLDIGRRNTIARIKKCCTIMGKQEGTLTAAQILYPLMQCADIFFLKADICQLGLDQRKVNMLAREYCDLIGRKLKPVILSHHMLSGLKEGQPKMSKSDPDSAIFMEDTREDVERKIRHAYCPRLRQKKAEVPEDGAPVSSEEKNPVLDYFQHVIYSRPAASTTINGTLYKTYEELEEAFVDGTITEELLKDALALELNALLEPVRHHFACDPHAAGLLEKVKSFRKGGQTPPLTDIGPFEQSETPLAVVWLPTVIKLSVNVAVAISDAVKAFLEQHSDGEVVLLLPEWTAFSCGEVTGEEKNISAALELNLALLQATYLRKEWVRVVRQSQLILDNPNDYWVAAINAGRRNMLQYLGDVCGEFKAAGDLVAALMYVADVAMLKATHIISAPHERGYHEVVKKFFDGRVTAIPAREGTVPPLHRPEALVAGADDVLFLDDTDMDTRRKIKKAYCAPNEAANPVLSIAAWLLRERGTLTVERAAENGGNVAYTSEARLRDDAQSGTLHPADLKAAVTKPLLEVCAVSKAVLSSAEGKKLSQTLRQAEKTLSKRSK

[8] = target: T4, Tyrosyl-tRNA synthetase, putative (Trypanosoma cruzi (strain CL Brener)); assay: Trypanosoma cruzi tyrosyl tRNA synthetase (TcYRS) SOP; type: functional; settings: 30 µM
[9] = target: Chromo domain-containing protein 1 (Saccharomyces cerevisiae (strain ATCC 204508 / S288c) (Baker's yeast)) (UniProt P32657); assay: ScCHD-1 Enzyme Inhibition Assay; type: functional; settings: 30 µM; further: in the data most compounds retested in dose-response had high values
Chain of Chromo domain-containing protein 1 (Saccharomyces cerevisiae (strain ATCC 204508 / S288c) (Baker's yeast)) (P32657 whole entry, the tested form may be a part): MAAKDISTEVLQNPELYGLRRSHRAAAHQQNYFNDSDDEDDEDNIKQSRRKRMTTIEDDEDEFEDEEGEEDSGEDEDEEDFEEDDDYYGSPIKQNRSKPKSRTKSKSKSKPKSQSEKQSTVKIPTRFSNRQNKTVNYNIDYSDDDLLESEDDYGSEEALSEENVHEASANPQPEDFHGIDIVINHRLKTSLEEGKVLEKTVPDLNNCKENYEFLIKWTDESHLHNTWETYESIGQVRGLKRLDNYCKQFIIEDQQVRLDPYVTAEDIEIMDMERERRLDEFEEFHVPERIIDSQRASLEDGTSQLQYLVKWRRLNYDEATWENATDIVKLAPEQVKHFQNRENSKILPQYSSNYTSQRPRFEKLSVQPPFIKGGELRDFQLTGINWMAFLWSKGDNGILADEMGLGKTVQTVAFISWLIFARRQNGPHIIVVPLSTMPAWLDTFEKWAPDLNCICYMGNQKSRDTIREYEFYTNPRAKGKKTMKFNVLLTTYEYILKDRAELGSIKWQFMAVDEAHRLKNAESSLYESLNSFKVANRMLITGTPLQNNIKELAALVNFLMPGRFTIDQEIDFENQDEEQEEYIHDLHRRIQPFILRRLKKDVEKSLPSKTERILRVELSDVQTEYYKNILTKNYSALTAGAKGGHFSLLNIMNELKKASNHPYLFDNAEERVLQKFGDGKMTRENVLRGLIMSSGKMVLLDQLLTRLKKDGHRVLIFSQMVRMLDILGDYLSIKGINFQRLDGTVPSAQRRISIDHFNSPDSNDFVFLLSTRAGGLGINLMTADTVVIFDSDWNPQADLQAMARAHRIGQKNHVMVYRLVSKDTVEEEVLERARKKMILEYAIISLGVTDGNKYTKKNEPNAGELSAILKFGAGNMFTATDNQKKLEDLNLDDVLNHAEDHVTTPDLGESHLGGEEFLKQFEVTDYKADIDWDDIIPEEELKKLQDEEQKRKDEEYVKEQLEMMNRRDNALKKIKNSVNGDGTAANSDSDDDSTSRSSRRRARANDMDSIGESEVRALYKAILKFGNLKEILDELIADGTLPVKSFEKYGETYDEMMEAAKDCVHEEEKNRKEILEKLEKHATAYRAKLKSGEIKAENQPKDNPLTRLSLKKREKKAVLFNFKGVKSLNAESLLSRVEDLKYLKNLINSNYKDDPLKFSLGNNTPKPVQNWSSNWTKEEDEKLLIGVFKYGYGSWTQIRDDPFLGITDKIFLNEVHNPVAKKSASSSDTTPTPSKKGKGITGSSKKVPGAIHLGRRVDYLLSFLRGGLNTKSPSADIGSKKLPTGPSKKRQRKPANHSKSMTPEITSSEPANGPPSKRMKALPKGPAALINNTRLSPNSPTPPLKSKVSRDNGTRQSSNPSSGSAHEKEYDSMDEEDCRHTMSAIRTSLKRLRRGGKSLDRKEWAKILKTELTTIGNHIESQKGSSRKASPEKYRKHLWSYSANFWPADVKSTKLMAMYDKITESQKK

Chain of Protein translocase subunit SecA (Escherichia coli (strain K12)) (P10408 whole entry): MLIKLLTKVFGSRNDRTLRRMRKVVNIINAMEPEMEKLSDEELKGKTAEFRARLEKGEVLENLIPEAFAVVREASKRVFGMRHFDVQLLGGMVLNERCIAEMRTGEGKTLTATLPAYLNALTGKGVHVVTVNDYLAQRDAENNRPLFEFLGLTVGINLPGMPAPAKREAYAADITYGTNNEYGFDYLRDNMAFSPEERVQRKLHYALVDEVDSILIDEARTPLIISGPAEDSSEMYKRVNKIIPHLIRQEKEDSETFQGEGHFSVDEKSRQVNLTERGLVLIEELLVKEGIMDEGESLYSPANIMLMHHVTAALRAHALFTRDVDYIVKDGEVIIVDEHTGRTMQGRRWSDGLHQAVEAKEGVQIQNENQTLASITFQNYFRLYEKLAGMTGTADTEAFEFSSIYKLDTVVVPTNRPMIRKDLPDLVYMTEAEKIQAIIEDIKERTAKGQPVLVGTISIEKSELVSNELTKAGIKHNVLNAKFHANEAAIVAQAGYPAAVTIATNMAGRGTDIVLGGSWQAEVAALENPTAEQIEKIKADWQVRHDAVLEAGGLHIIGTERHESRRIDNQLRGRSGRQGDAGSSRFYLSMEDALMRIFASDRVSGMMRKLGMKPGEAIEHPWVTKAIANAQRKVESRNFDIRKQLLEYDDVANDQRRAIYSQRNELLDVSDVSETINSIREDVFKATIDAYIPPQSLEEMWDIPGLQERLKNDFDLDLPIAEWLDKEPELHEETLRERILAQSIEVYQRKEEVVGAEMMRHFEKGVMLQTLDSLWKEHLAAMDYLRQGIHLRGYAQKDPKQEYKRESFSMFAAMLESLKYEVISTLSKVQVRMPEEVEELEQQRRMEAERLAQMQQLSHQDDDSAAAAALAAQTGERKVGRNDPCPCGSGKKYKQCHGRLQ

O=C(C1CCOC1)N1C[C@H]2CN(Cc3nccs3)C[C@H]2C1 (stereo partly specified)
Percent Effect [1]: -7.06% | Percent Effect [2]: 5.41% | Percent Effect [3]: 2.27% | Percent Effect [4]: -7.15% | Percent Effect (Trypanosoma cruzi): -3.81% | Percent Effect [5]: -6.69% | Percent Effect [6]: 15.7% | Percent Effect (Homo sapiens): -4.44% | Percent Effect [7]: 0% | Percent Effect [8]: 2.56% | Percent Effect [9]: -2.08%

Cc1ccc2c(c1)c(CNC(=O)C1CC(=O)N(C3CCCC3)C1)nn2C (stereo unspecified)
Percent Effect [1]: 1.21% | Percent Effect [2]: 0% | Percent Effect [3]: 4.01% | Percent Effect [4]: 6.8% | Percent Effect (Trypanosoma cruzi): -7.34% | Percent Effect [5]: -1.43% | Percent Effect [6]: 21% | Percent Effect (Homo sapiens): 10% | Percent Effect [7]: 3.7% | Percent Effect [8]: 0% | Percent Effect [9]: -5.94%

CCn1ncc2c1C(COC)CN(Cc1ccsc1)C2 (stereo unspecified)
Percent Effect [1]: -3.96% | Percent Effect [2]: 18.9% | Percent Effect [3]: -9.13% | Percent Effect [4]: 5.54% | Percent Effect (Trypanosoma cruzi): 1.47% | Percent Effect [5]: 1.24% | Percent Effect [6]: 6.95% | Percent Effect (Homo sapiens): 5.76% | Percent Effect [7]: 7.53% | Percent Effect [8]: 16.1% | Percent Effect [9]: -11.9%

Cc1cnc(CN2CCOC(Cn3nc(C)nc3C)C2)cn1 (stereo unspecified)
Percent Effect [1]: -1.64% | Percent Effect [2]: 17.7% | Percent Effect [3]: -6.35% | Percent Effect [4]: 2.13% | Percent Effect (Trypanosoma cruzi): 4.82% | Percent Effect [5]: 3.42% | Percent Effect [6]: 15.8% | Percent Effect (Homo sapiens): -21.9% | Percent Effect [7]: 6.4% | Percent Effect [8]: 24.1% | Percent Effect [9]: -3.57%

CSc1ccc(NS(=O)(=O)c2cnn(C)c2)cn1
Percent Effect [1]: -5.12% | Percent Effect [2]: 8.22% | Percent Effect [3]: -0.942% | Percent Effect [4]: 42.3% | Percent Effect (Trypanosoma cruzi): 3.57% | Percent Effect [5]: -4.39% | Percent Effect [6]: 0.0856% | Percent Effect (Homo sapiens): -19.3% | Percent Effect [7]: 4.17% | Percent Effect [8]: 13.6% | Percent Effect [9]: -2.22%

O=C(NCc1ccccc1)N1CCC2(CC(=O)N(c3ccsc3)C2)C1 (stereo unspecified)
Percent Effect [1]: -1.66% | Percent Effect [2]: 0% | Percent Effect [3]: 3.29% | Percent Effect [4]: 0.825% | Percent Effect (Trypanosoma cruzi): 0.977% | Percent Effect [5]: 0.417% | Percent Effect [6]: 2.45% | Percent Effect (Homo sapiens): -9.22% | Percent Effect [7]: 85.2% | Percent Effect [8]: 6.1% | Percent Effect [9]: -1.83%

CN(Cc1ccco1)C(=O)C1CSCN1C(=O)c1cccnc1 (stereo unspecified)
Percent Effect [1]: -3.86% | Percent Effect [2]: 0% | Percent Effect [3]: 0.482% | Percent Effect [4]: 1.7% | Percent Effect (Trypanosoma cruzi): 0.467% | Percent Effect [5]: -3.96% | Percent Effect [6]: 4.65% | Percent Effect (Homo sapiens): -7.95% | Percent Effect [7]: -0.493% | Percent Effect [8]: 1.24% | Percent Effect [9]: -0.736%

Cc1nn(CC(C)C)c(N(C)C)c1CNCc1cccnc1N(C)C
Percent Effect [1]: -4.49% | Percent Effect [2]: 5.41% | Percent Effect [3]: -8.59% | Percent Effect [4]: 3.17% | Percent Effect (Trypanosoma cruzi): -9.34% | Percent Effect [5]: -6.41% | Percent Effect [6]: 7.75% | Percent Effect (Homo sapiens): 6.14% | Percent Effect [7]: 1.48% | Percent Effect [8]: 3.7% | Percent Effect [9]: -5.66%

CC(=O)N1CCC2(CC1)CC[C@@]1(C(=O)N(C)C)CN(S(C)(=O)=O)C[C@@H]21
Percent Effect [1]: 0.456% | Percent Effect [2]: 18.9% | Percent Effect [3]: -1.01% | Percent Effect [4]: 10.2% | Percent Effect (Trypanosoma cruzi): 2.83% | Percent Effect [5]: 12.7% | Percent Effect [6]: 4.38% | Percent Effect (Homo sapiens): 28.4% | Percent Effect [7]: 3.23% | Percent Effect [8]: 18.5% | Percent Effect [9]: -8.55%

COc1cccc(N2CCN(Cc3ncc[nH]3)CC2=O)c1
Percent Effect [1]: -0.114% | Percent Effect [2]: 6.94% | Percent Effect [3]: -20.4% | Percent Effect [4]: -7.16% | Percent Effect (Trypanosoma cruzi): -1.85% | Percent Effect [5]: -0.442% | Percent Effect [6]: 12.3% | Percent Effect (Homo sapiens): -17.7% | Percent Effect [7]: -2.1% | Percent Effect [8]: 10.3% | Percent Effect [9]: -4.76%

O=C(C1=CCCC1)N1C[C@H](Oc2cccnc2)[C@H]2OCCC[C@H]21
Percent Effect [1]: 1.45% | Percent Effect [2]: 5.41% | Percent Effect [3]: 3.36% | Percent Effect [4]: -3.91% | Percent Effect (Trypanosoma cruzi): -0.977% | Percent Effect [5]: -2.08% | Percent Effect [6]: 3.47% | Percent Effect (Homo sapiens): 7.05% | Percent Effect [7]: 92.1% | Percent Effect [8]: 3.66% | Percent Effect [9]: -17.8%
